# Screening data as filed in PubChem BioAssay.
# An excerpt weighted towards active compounds, which were near 5.9% of everything screened.
# HepG2 tox: qHTS for Inhibitors of TGF-b: Cytotox Counterscreen; HepG2 CAGA-GFP viability, ATP luminescence, 18 h; Potency, µM (titrated, usually from 46.1 µM), for inactives: at the top dose activity change, negative = cytotoxicity, actives largely listed as cytotoxic; 410,000 tested, 0.76% active
#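 CellTiter-Glo luminescence gave cytotoxicity after 18 hours at 37 degrees C. The cells were HepG2 CAGA-GFP in 1% FBS DMEM, stimulated with 500 pg/mL TGF-beta after compound addition. %Activity was normalised to no-cell wells (complete cell-killing) and DMSO (no toxicity), and curves were fitted and classified.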
# KB-3-1 tox: qHTS assay for MDR1-selective chemotherapeutics: Primary screen using the parental adenocarcinoma cell KB-3-1 | AID 1347075, 2019 | Potency, µM (doses to about 46.1 µM), usual class: cytotoxic | KB-3-1 viability, CellTiter-Glo ATP luminescence, 72 h | 400,000 tested, 1.4% active; further: on the % scale 0 is the no-effect control and ±100 the full control effect; nearly all actives have a fitted effect of over 60% in size
#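 Parental KB-3-1 viability, qHTS format: 72 h compound exposure, 37 °C; CellTiter-Glo; media-only wells and DMSO plates as controls; concentration-effect fits on corrected data.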
# S2 tox: Viability Counterscreen for Primary qHTS for Inhibitors of ATXN expression; S2 cells (HEK-293 line with an ATXN2-luciferase reporter) viability, CellTiter-Fluor protease fluorescence, 24 h; Potency, µM (titrated, usually from 56.7 µM), hits mostly cytotoxic; 400,000 tested, 0.49% active; AID 651635, 2014; further: nearly all actives have a fitted effect of over 40% in size
# KB-V1 MDR tox: qHTS assay for MDR1-selective chemotherapeutics: Primary screen using the drug-selected MDR subline cells KB-V1; KB-V1 MDR cells viability, CellTiter-Glo, 72 h; 400,000 tested, 3.4% active; Potency, µM (titrated, usually from 46.1 µM), hits mostly cytotoxic; further: on the % scale 0 is the no-effect control and ±100 the full control effect; nearly all actives have a fitted effect of over 60% in size
#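 Readout: CellTiter-Glo luminescence, 10 min after addition. Cells: KB-V1 MDR subline, 72 h at 37 degrees C with compound. Analysis: corrected, normalized data fitted to concentration-effect curves.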
# ATXN2 expr inh: Primary qHTS for Inhibitors of ATXN expression | Potency, µM (titrated, usually from 57 µM), for inactives: top-dose activity change, negative = inhibition, actives largely listed as inhibitors | 360,000 tested, 0.72% active | HEK-293 ATXN2-luciferase reporter, luminescence, 24 h; further: on the % scale 0 is the no-effect control and ±100 the full control effect; nearly all actives have a fitted effect of over 55% in size
#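 ATXN2-luciferase reporter cells (luciferase flanked by upstream and downstream ATXN2 gene portions) were treated 24 h at 37 °C with compounds at up to 57 uM. SteadyGlo luminescence gave expression; GF-AFC fluorescence gave viability.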
# TGFb SMAD3 inh: qHTS for Inhibitors of TGF-b. AID 588855, 2011. Potency, µM (top dose mostly 46.1 µM), for the others: top-dose activity, negative = inhibition, actives largely listed as inhibitors. HepG2 CAGA-GFP TGF-b/SMAD3 reporter, GFP fluorescence, 18 h; TGF-beta stimulated, 500 pg/mL final. 410,000 tested, 1.2% active; further: on the % scale 0 is the no-effect control and ±100 the full control effect; nearly all actives have a fitted effect of over 65% in size
#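 HEPG2 CAGA-GFP reporter cells (1000/well, DMEM with 1% FBS) received compounds, then recombinant TGF-beta at 500 pg/mL final for 18 hours at 37 degrees C. Per-cell GFP summed per well was normalised to unstimulated and stimulated DMSO controls before curve fitting.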
# An asterisk follows results filed as active; i = inactive; ? = inconclusive; . = no result shown; [ ] = dose if it differs, or a comment. The call rests on the fitted dose curve; in most records, active means well fitted curve in the direction sought with a large enough effect; inconclusive means small, poorly fitted or top-dose-only effect, or another doubt; inactive means no such curve, though single readings can be large; an effect the other way counts as inactive or inconclusive. Potency means the concentration at half of the fitted maximal effect.
SMILES,HepG2 tox,KB-3-1 tox,S2 tox,KB-V1 MDR tox,ATXN2 expr inh,TGFb SMAD3 inh
CCc1cc2cc(C)ccc2nc1SCC(=O)Nc1cc(C)on1,-8%,i,i,9.2µM*,-4%,-5%
O=C(Nc1nc2ccccc2s1)c1cccc(S(=O)(=O)N2CCc3ccccc32)c1,-14%,?,i,?,3%,?
CCN(CC)c1ccc(/C=C/C2=C3C=CC=CC3NC=C2)cc1 (stereo not given),-26%,?,.,i,.,82%
Cc1cc(C)c2c(CC(=O)NCc3ccco3)coc2c1,-3%,?,i,15µM*,2%,3%
COc1cccc(C(=O)Nc2c3c(nc4c2CCC4)CCCC3)c1,1%,i,i,15µM*,5%,12%
COc1ccc(Nc2ccc(S(=O)(=O)N3CCCCC3)cc2[N+](=O)[O-])cc1OC,5%,?,?,i,-17%,?
CCOC(=O)c1cc(-c2ccccc2)n(-c2cccc(C(=O)N(C)c3ccc(C)cc3)c2)c1C,17%,16µM*,.,?,.,1%
Cc1cccc(NC(=O)C2CCN(c3ncnc4c3nc3n4CCCCC3)CC2)n1,2%,i,i,?,-12%,-12%
COc1ccc(C)cc1-n1c(SCC(=O)Nc2cc(C)on2)nc2ccccc2c1=O,-40%,?,i,18µM*,1%,-15%
O=S1(=O)N=C(Oc2cccc(-c3ccccc3)c2)c2ccccc21,.,i,.,i,.,.
COc1cc(/C=C(/C#N)C(=O)NCCc2c[nH]c3ccccc23)ccc1OCc1ccccc1F,-21%,?,10µM*,?,7.1µM*,1%
CC(=O)Nc1cccc(Oc2ncnc3scc(-c4ccc(C(C)C)cc4)c23)c1,-9%,?,i,21µM*,12%,?
Cc1nc2ccc(NC(=O)c3cccc(S(=O)(=O)N(C)c4ccccc4)c3)cc2s1,3%,?,?,?,28µM*,?
CC(=O)Nc1ccc(S(=O)(=O)Nc2cccc(-c3csc(C)n3)c2)cc1,-23%,i,i,i,0%[11.3 µM],-1%
CNC(CC(=O)c1ccc([N+](=O)[O-])cc1)C(Cl)(Cl)Cl (stereo not given),10µM*,?,28µM*,i,25µM*,3.2µM*
O=S(=O)(c1ccc(S(=O)(=O)N(Cc2cccs2)CC2CCCO2)cc1)N1CCCCC1 (stereo not given),-2%,i,i,7.3µM*,2%,-5%
CN(C)S(=O)(=O)c1ccc(Cl)c(NC(=O)CN2CCCCCC2)c1,13%,i,i,?,0%,2%
Cc1cccc(NS(=O)(=O)c2cccc(C(=O)NCC(c3ccc(F)cc3)N3CCOCC3)c2)c1 (stereo not given),-19%,?,i,21µM*,-18%,-29%
O=S(=O)(Nc1cccc(F)c1)c1ccc2[nH]c3c(c2c1)CCCCC3,-101%,i,28µM*,i,0%,?
Cc1ccc2ncc(C(=O)N3CCN(c4ccccc4F)CC3)c(=O)n2c1,-5%,i,i,?,14%,-3%
CCc1ccc(CNC(=O)c2ccc3c(c2)c(C)c(C)n3Cc2ccccc2)cc1,-31%,i,.,i,.,-4%
CSC1SCC2C(=O)N(C)C(C(C)C)C(=O)OCC(NC(=O)c3cnc4ccccc4n3)C(=O)NC(C)C(=O)N(C)C1C(=O)N(C)C(C(C)C)C(=O)OCC(NC(=O)c1cnc3ccccc3n1)C(=O)NC(C)C(=O)N2C (stereo not given),35%,i,?,1.6µM*,-63%,-106%
COCCNS(=O)(=O)c1cc(-c2nn(C)c(=O)c3ccccc23)ccc1C,-20%,i,?,?,0%,8%
CCCCCCCCCCCC[n+]1ccc(/C=C/c2c[nH]c3ccccc23)c2ccccc21,-58%,?,.,i,.,?
CCN(C(=O)C(=O)c1c(C)[nH]c2ccccc12)c1ccccc1,-4%,i,.,i,.,-12%
SMILES,HepG2 tox,KB-3-1 tox,S2 tox,KB-V1 MDR tox,ATXN2 expr inh,TGFb SMAD3 inh
COc1ccc(-n2c(-c3ccc(Cl)cc3)c[n+]3c2CCCCC3)cc1,-45%,i,?,i,?,0%
CCOC(=O)c1ccccc1NC(=O)Cn1c(-c2nonc2N)nc2ccccc21,-14%,1µM*,?,1.5µM*,-19%,?
Nc1nc2ccccc2cc1C(=O)NCc1ccc(-c2ccccc2)cc1,.,2.3µM*,.,2.6µM*,.,.
CCOC(=O)c1c(C)sc(-c2c(-c3ccc4c(c3)OCCO4)[nH]c3c2c(=O)[nH]c(=O)n3C)c1O,-13%,.,.,.,.,-24%
CCN(CC)c1nn2c(=O)c(C(=O)NCCc3cccc(C)c3)cnc2s1,-43%,.,.,.,.,0%
Clc1ccc(C[n+]2cc(-c3ccccc3)n3c2CCC3)cc1Cl,0%,?,i,i,-1%,-11%
COc1cc(OC)c(C=CS(=O)(=O)Cc2ccc(OC)c(NCC(=O)O)c2)c(OC)c1,.,.,.,.,-2%,.
CCCn1c2c(c(O)c(C(=O)Nc3ccccc3)c1=O)CCCC2,-7%,i,i,15µM*,8%,-15%
COc1cc(CNc2ccc(O)cc2)cc(Br)c1OCc1ccccc1,-69%,i,i,i,.,22µM*
O=C(Cc1csc(Nc2nc(=S)[nH]c3ccccc23)n1)NCCCN1CCN(c2ccccc2F)CC1,-58%,?,.,15µM*,?,?
COc1ccc(-c2csc(NC(=O)CSCc3c(C)noc3C)n2)cc1OC,-33%,.,?,.,-17%,0%
CCOc1ccc2oc(=O)cc(CN3CCN(C(=O)c4ccc(Cl)cc4)CC3)c2c1,-25%,.,.,.,.,?
CCCCN(CCC#N)c1ccc(/C=C/c2ccnc3ccccc23)cc1,-21%,?,.,18µM*,.,?
CN(C)CCCNC(=O)c1ccc(-c2nc(-c3ccc(Cl)cc3)cs2)cc1,16µM*,?,20µM*,?,?,?
Clc1nc(Cl)c2ncn(-c3ccccc3)c2n1,-70%,18µM*,?,?,?,-20%
Cc1ccc(S(=O)(=O)C(CNC(=O)C(=O)NCc2ccc(Cl)cc2)c2ccco2)cc1 (stereo not given),8%,i,.,i,.,24%
CC1(C)SC(=S)N(/N=C/c2ccccc2)C1N(O)C(=O)Nc1ccc([N+](=O)[O-])cc1 (stereo not given),11µM*,?,i,i,-27%,?
COc1cccc(S(=O)(=O)NCc2ccc(C(=O)Nc3cccc(Cl)c3)cc2)c1,-3%,?,?,?,16µM*,-14%
O=C1OC2(c3ccccc31)c1cc(I)c(O)c(I)c1Oc1c2cc(I)c(O)c1I,.,.,35µM*,.,-7%,.
